# Source: PubChem BioAssay AID425 (Sanford-Burnham Center for Chemical Genomics, 2006)
# Several values for one entry are separate records, joined by “and”; a condition that tells them apart may be missing. Identical values can stand only once. In all, about 110,000 compounds went through this assay and about 190 (0.17%) were called active. No stated cut-off is given here; in the data, active means inhibition above about 50%; inactive means the rest. The sample as a whole holds a higher share of actives than the screen did. Potency and affinity values are given separately. Some structures have more than one record in an assay (separate samples or runs), and their calls can disagree.
# Target: Dual specificity protein phosphatase 6 (Rattus norvegicus) (UniProt Q64346)
# Assay: MKP-3 phosphatase inhibitors, primary screen, biochemical, rat enzyme, in vitro (AID 425);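 further: plate controls were vehicle for no effect and reference inhibitor for full effect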
# Settings: recombinant MKP-3 phosphatase activity, fluorescence; at 20 µM; stronger effect = higher value
# Dual specificity protein phosphatase 6 (Rattus norvegicus), sequence (Q64346 whole entry, looked up): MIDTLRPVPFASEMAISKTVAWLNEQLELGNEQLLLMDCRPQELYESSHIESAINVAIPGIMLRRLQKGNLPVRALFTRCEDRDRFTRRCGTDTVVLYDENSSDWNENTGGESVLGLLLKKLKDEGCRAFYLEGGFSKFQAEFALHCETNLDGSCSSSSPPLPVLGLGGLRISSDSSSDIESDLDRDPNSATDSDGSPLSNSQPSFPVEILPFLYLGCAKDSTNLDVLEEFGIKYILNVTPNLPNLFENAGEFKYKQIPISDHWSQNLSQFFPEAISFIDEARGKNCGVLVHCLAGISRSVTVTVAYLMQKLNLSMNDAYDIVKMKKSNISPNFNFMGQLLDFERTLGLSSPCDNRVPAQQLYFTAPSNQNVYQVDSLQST
row,Compound,inhibition
1,Cc1c(Cl)ccc2c1NC(C(=O)O)C1CC=CC21 (configuration not stated),107% (active)
2,CCOc1cccc(=O)c2c(C)oc(C)c12,1.6% (inactive)
3,COc1ccc(CCCc2nnc(SCC(=O)Nc3ncc(C)s3)o2)cc1,-9.2% (inactive)
4,COC(=O)C1=C(C)NC(=O)NC1c1ccc(OCCO)c(OC)c1 (configuration not stated),4.3% (inactive)
5,CCOC(=O)C1(C)C=C(Nc2ccc(S(=O)(=O)Nc3nccs3)cc2)C(=O)N1c1ccccc1 (configuration not stated),2.7% (inactive)
6,CCOC(=O)c1nnn(-c2nonc2N)c1CNC(C)C,6.2% (inactive)
7,CC(=O)N(C1=C(Cl)C(=O)c2ccccc2C1=O)c1ccc(Cl)cc1,13.9% (inactive)
8,CCCCSc1nc(C)c(CC(=O)OC)c(=O)[nH]1,-20.2% (inactive)
9,CC1(C)OC(=O)C(=Cc2ccc(I)o2)C(=O)O1,101% (active)
10,NC(=O)c1cc(-c2ccccc2)sc1N,3.8% (inactive)
11,COc1cccc(-c2cc(C(=O)NC(C)c3ccccc3)c3ccccc3n2)c1 (configuration not stated),2.7% (inactive)
12,O=C1NC(=S)N(c2ccccc2F)C(=O)/C1=C/c1ccc(I)o1,91.2% (active)
13,Cc1cccc(N=Cc2ccc([N+](=O)[O-])s2)c1,49.9% (inactive)
14,CCOc1cc(C(=O)Nc2ccc(OCc3ccccc3)cc2)cc(OCC)c1OCC,7% (inactive)
15,O=C(Nc1ccc(Cl)c(Cl)c1)Nc1nnc(-c2ccccc2)s1,-2.8% (inactive)
16,COc1cc(C(=O)N2CCN(C3C4CC5CC(C4)CC3C5)CC2)cc(OC)c1OC (configuration not stated),3.7% (inactive)
17,COc1ccc(/C=N/NC(=O)COc2ccc3c(C)cc(=O)oc3c2)cc1,-1.4% (inactive)
18,COc1cc(C(=O)O)c(-n2c(C)ccc2C)cc1OC,5% (inactive)
19,O=C1c2ccccc2C(=O)c2c1c(-c1ccccc1)nn2-c1ccccc1,1.2% (inactive)
20,COc1ccc(/C=C2/C(=N)N3N=C(C(C)C)SC3=NC2=O)cc1OC,0% (inactive)
21,CNS(=O)(=O)c1cc(O)c2c(S(=O)(=O)NC)cccc2c1,6% (inactive)
22,N/C(=N/O)c1nc(N2CCCCC2)nc(N2CCCCC2)n1,-8.2% (inactive)
23,N#Cc1ccc2c(c1)nc1c3cccc4cccc(c(=O)n21)c43,66.7% (active)

row,Compound,inhibition
1,N#Cc1c(N)sc2c1CCN(Cc1ccccc1)C2,14.1% (inactive)
2,O=c1c2c3c(sc2n2c(=S)[nH]nc2n1-c1ccccc1)CCCCC3,1.2% (inactive)
3,O=C1N=c2ccccc2=C1c1s/c(=N/N=C2/C(=O)Nc3ccccc32)n(-c2ccc(O)cc2)c1O,69.8% (active)
4,CCOc1ccccc1NC(=O)c1c(NC(=O)c2cccc(F)c2)sc2c1CCC(C)C2 (configuration not stated),3.6% (inactive)
5,O=C1/C(=C/c2ccc(O)c(O)c2)SC(=S)N1c1ccc(O)cc1,8.5% (inactive)
6,O=C1c2ccccc2-c2onc3ccc(Oc4ccc(Cl)cc4)c1c23,92.2% (active)
7,Cc1nc(C)n(CC(O)COc2ccc3c(c2)CCC3)n1 (configuration not stated),-16.3% (inactive)
8,O=C(O)/C=C/C(=O)Nc1ccc(NC(=O)c2ccccc2)c(Cl)c1,1.5% (inactive)
9,COc1ccc(C2C(C(C)=O)=C(O)C(=O)N2c2nc3ccccc3s2)c(OC)c1 (configuration not stated),-1.5% (inactive)
10,CC1CC(=O)c2cnc(NCC3CCCO3)nc2C1 (configuration not stated),-7.6% (inactive)
11,O=C1NC(=O)/C(=C\c2ccccc2Cl)S1,-2.9% (inactive)
12,CC1(C)CC(NC(=O)CCc2ccccc2)CC(C)(C)N1,3.8% (inactive) and -2.1% (inactive)
13,NC(=O)c1ccccc1NC(=O)c1ccc(Cl)cc1[N+](=O)[O-],-1.7% (inactive)
14,COC(=O)c1c(NC(=O)c2cncc(Br)c2)sc2c1CCC2,-14% (inactive)
15,c1ccc2c(-n3cnnn3)cccc2c1,-8.8% (inactive)
16,Cc1cc(C)n(Cc2ccc(C(=O)O)o2)n1,-6.7% (inactive)
17,O=C(Cn1c(NCCCO)nc2ccccc21)c1ccco1,-11.1% (inactive)
18,Cc1ccc(N2C(=O)NC(=O)/C(=C\c3ccc(I)o3)C2=O)cc1,5.4% (inactive)
19,O=C1c2ccccc2-c2onc3ccc(NC4CCCCC4)c1c23,-1.7% (inactive)
20,O=C(O)c1cccc2c1NC(c1ccccc1Br)C1CC=CC21 (configuration not stated),15.1% (inactive)
21,O=C(Nc1cccc(NC(=O)c2cccnc2)c1)c1cccnc1,5.6% (inactive)
22,CCCOc1ccc(C(=O)Nc2ccc(C)cc2[N+](=O)[O-])cc1,2.7% (inactive)
23,CCNc1ccc2noc3c2c1C(=O)c1ccccc1-3,4.2% (inactive)

row,Compound,inhibition
1,Cc1ccc(C)n1-c1ccc(SCC(=O)O)cc1,106% (active)
2,Cc1ccc(C=C2C(=O)NC(=S)N(c3ccccc3Cl)C2=O)o1,11.8% (inactive)
3,CN(C)c1ccc(/C=C/C=C/c2cc[n+](CCCS(=O)(=O)[O-])cc2)cc1,5% (inactive)
4,O=C1C(=O)c2ccccc2C(O)=C1[N+](=O)[O-],106% (active)
5,Cc1nn(-c2ccccc2)c(C)c1Sc1ccc(Br)cc1,0.2% (inactive)
6,O=c1oc2c(O)c(O)ccc2c2c1CCC2,7.2% (inactive)
7,COc1ccc(NC(=O)Cn2nnc(C(N)=O)c2N)c(OC)c1,-7.2% (inactive)
8,O=C(Nc1ccccc1Cl)c1cccc(F)c1,0.5% (inactive)
9,C/C(=N\NS(=O)(=O)c1ccc(C)cc1)C(C)(C)CC(=O)O,0.4% (inactive)
10,O=C(O)c1ccc(N=Cc2ccc([N+](=O)[O-])s2)cc1,83.1% (active)
11,Cc1c(NC(=O)COc2ccccc2[N+](=O)[O-])cccc1-c1nc2ncccc2o1,59.4% (active)
12,COc1ccc(C(=O)NCCn2ccc3ccccc32)cc1OC,-4.9% (inactive)
13,COc1ccc(C2=NN(CN3C(=O)C(=O)c4ccccc43)C(c3ccccc3)C2)cc1 (configuration not stated),1.1% (inactive)
14,O=C(Nc1ccc(-c2nc3ccccc3[nH]2)cc1)c1ccc(Br)o1,8.1% (inactive)
15,O=C(c1ccc([N+](=O)[O-])cc1)N1CCN(Cc2ccccn2)CC1,1.2% (inactive)
16,COC(=O)c1cc2c([nH]c3ccccc32)c(C)n1,-4% (inactive)
17,CN(C)c1ccc(NC(=S)Nc2ccccc2)cc1,0.8% (inactive)
18,COc1ccc(/C=C/C(=O)NC(=S)Nc2ccc(S(=O)(=O)N=C(N)N)cc2)cc1,-1.1% (inactive)
19,CN(Cc1ccccc1)S(=O)(=O)c1ccc2[nH]c(=O)oc2c1,-2.6% (inactive)
20,O=C1NC(=S)S/C1=C\c1ccccc1OS(=O)(=O)c1ccc([N+](=O)[O-])cc1,1.6% (inactive)
21,O=C1C=C/C(=N\S(=O)(=O)c2ccc(Cl)c([N+](=O)[O-])c2)c2ccccc21,57.6% (active)
22,O=c1c2ccc(Br)c3cccc(c32)c2nc3ccc4c5c(ccc(c35)n12)CC4,0.3% (inactive)
23,CCOc1ccc(NC(=O)c2cccc(F)c2)cc1,4.1% (inactive)

row,Compound,inhibition
1,Cc1cc(=O)n2[nH]c(C)c(-c3ccccc3)c2n1,72.9% (active) and -3.2% (inactive)
2,O=[N+]([O-])c1ccc(C=Nc2ccc(Br)c(Cl)c2)s1,-1.9% (inactive)
3,O=C1NC(=O)N(c2ccc(Br)cc2)C(=O)/C1=C/c1ccco1,46.2% (inactive)
4,O=C1c2ccccc2-c2onc3c(Br)cc(O)c1c23,87.7% (active)
5,COc1ccc(O)c(CN2CCN(Cc3ccccc3[N+](=O)[O-])CC2)c1,-3.5% (inactive)
6,Cc1c(O)ccc2c1oc(=O)c1ccccc12,1.2% (inactive)
7,O=C(NCCNc1ccc(Cl)cc1[N+](=O)[O-])c1ccccc1Cl,1.9% (inactive)
8,Cc1ccc(S(=O)(=O)NC(C)(C)CN2CCN(CC(C)(C)NS(=O)(=O)c3ccc(C)cc3)CC2)cc1,-0.5% (inactive)
9,O=C(O)c1cccc2c1NC(c1ccc(Cl)cc1)C1CC=CC21 (configuration not stated),69.9% (active)
10,COc1cccc(C(=O)NNC(N)=O)c1,-2.5% (inactive)
11,COC(=O)c1c2nc3ccccc3sc-2cc(=O)c1N,122% (active)
12,O=C1NC(=S)N(c2cccc(Cl)c2)C(=O)/C1=C\c1ccc(N2CCCC2)cc1,19.3% (inactive)
13,CCn1c(/N=C/c2c(O)ccc3ccccc23)nc2ccccc21,78.4% (active)
14,O=C(CCC1CCCC1)Nc1cccc(F)c1,-0.4% (inactive)
15,Cc1cc2nc(-c3ccc(SCC(=O)N4CCOCC4)nc3)[nH]c2cc1C,3.3% (inactive)
16,COc1cc2c(=O)n(Cc3ccccc3)c(=O)n(CC(=O)C(C)(C)C)c2cc1OC,4% (inactive)
17,O=C1NC(=S)N(c2ccccc2F)C(=O)/C1=C/c1ccc(Sc2ccccc2)o1,7.1% (inactive)
18,CC(C)(C)C1=CC(=O)C=C(C(C)(C)C)C1=O,6.8% (inactive)
19,CCOc1ccc2noc3c2c1C(=O)c1ccccc1-3,45.7% (inactive) and 44.7% (inactive)
20,CSc1nc(N2CCN(CCO)CC2)c2sc3nc(-c4ccco4)c4c(c3c2n1)CCC4,0.5% (inactive)
21,O=C1N=c2ccccc2=C1c1sc(=Nc2ccccc2)n(-c2ccccc2)c1O,-2% (inactive)
22,Cc1ccc(-n2c3c(cc(C(=O)NCCCN4CCOCC4)c2=O)C(=O)CC(C)(C)C3)cc1,-7.6% (inactive)
23,O=S1(=O)N=C2CCCN2C(c2ccc(F)cc2)N1 (configuration not stated),-14.7% (inactive)
